# TrxR1 substrate: qHTS Assay for Substrates of Mammalian Selenoprotein Thioredoxin Reductase 1 (TrxR1): qHTS. 390,000 compounds, 0.01% hits. AID 588456, 2011. purified TrxR1 substrate turnover, NADPH consumption readout. Potency, µM (doses to about 114 µM), for inactives: top-dose activity change, negative = substrate turnover; further: potency means the concentration at half of the fitted maximal effect; on the % scale 0 is the no-effect control and ±100 the full control effect; nearly all actives have a fitted effect of over 50% in size
# Target sequence (O89049 whole entry, looked up): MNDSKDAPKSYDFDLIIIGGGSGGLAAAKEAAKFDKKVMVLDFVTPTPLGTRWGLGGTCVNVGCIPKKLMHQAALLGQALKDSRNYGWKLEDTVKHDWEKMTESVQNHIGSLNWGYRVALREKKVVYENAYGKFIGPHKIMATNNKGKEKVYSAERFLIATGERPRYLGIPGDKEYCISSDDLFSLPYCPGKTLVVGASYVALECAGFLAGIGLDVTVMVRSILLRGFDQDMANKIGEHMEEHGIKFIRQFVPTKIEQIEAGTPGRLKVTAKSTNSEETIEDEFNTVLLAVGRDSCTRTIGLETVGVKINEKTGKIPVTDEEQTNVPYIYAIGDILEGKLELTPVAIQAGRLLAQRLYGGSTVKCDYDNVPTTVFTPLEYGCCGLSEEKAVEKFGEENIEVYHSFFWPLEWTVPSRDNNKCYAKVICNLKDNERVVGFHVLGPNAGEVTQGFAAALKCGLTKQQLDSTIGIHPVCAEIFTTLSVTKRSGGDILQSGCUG
#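 Rat TrxR1, dispensed at 90 nM, was prereduced with 400 uM NADPH (final) for 5 min at ~22 deg C, then incubated with compound 15 min before 400 uM selenite. A first-read NADPH fluorescence drop versus no-compound background flagged substrates.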
# rTrxR1 inhibitor: qHTS Assay for Inhibitors of Mammalian Selenoprotein Thioredoxin Reductase 1 (TrxR1): qHTS | recombinant rTrxR1, NADPH fluorescence consumption, selenite substrate | Potency, µM (series often up to 114 µM), for inactives: top-dose activity change, negative = inhibition, actives largely listed as inhibitors | 390,000 compounds, 1% hits | AID 588453, 2011; further: potency means the concentration at half of the fitted maximal effect; on the % scale 0 is the no-effect control and ±100 the full control effect; nearly all actives have a fitted effect of over 65% in size
#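 Rat TrxR1 (90 nM in the dispensed reagent) was pre-reduced with 400 uM NADPH for 5 min at room temperature, then incubated with compound for 15 min. After 400 uM selenite was added, NADPH fluorescence (Ex 340/Em 450 nm) was followed for 8 min.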
# miR-21 act: qHTS Assay for Modulators of miRNAs and/orActivators of miR-21; Potency, µM (highest dose often 38.3 µM), for the others: top-dose activity change, positive = activation, most hits filed as activators; AID 2288, 2010; HeLa miR-21 FLuc reporter, luciferase, 48 h; 340,000 tested, under 10 active;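 further: % of control where 0% means no effect; miR-21 action dims this reporter so a rising signal means less miR-21 action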
#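 Compounds were titrated across several concentrations (up to approximately 40 uM) and incubated 48 hours with HeLa miR-21-FLuc reporter cells (miR-21 target sequence downstream of FLuc, endogenous miR-21). Readout was firefly luciferase luminescence after lytic detection reagent.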
# ClpP mod: qHTS Assay for Activators of ClpP | ATP-dependent Clp protease proteolytic subunit (Bacillus subtilis (strain 168)), P80244 | purified B. subtilis ClpP, FRET peptide cleavage, 20 min | Potency, µM (doses to about 57.5 µM), for inactives: at the highest dose activity change, negative = active | 340,000 compounds, 1.9% hits | AID 651965, 2013; active means well fitted falling curve with a large enough effect; inconclusive means small, poorly fitted or top-dose-only effect; inactive means no such curve, though single readings can be large or run the other way; further: potency means the concentration at half of the fitted maximal effect; the source files actives as falling curves though it sought activators and does not explain the sign; nearly all actives have a fitted effect of over 65% in size
# Target sequence (P80244 whole entry, looked up): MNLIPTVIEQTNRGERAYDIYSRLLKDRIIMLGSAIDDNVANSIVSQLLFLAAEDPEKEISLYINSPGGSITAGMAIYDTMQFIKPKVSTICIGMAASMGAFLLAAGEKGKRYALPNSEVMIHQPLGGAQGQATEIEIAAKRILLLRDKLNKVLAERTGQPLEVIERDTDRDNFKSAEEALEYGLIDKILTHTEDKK
#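 FRET quenching reversal measured ClpP activation: 10 microg/mL B. subtilis ClpP at pH 8 with the FRET-FV decapeptide, read at 430 nm after 320 nm excitation. The 20-min minus 0-min signal was scaled between DMSO/no-enzyme wells and ADEP (5.8 microM final).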
# Apoferritin bind: qHTS Assay for Identification of Novel General Anesthetics; Ferritin light chain (Equus caballus), P02791; apoferritin/1-aminoanthracene competitive binding, fluorescence; Potency, µM (doses to about 77.5 µM), for the others: at the highest dose activity change, negative = displacement, usual class: inhibitors; 350,000 compounds, 0.074% hits; AID 485281, 2010; further: potency means the concentration at half of the fitted maximal effect; on the % scale 0 is the no-effect control and ±100 the full control effect; nearly all actives have a fitted effect of over 20% in size
#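 In PBS, apoferritin at 10 uM is loaded with 1-AMA from a 50% saturated solution. After 10 min of compound exposure at ambient temperature, reduced 535 nm fluorescence indicates probe displacement.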
# * marks the source's active call; other numbers are inactive results; ? = inconclusive; · = not tested or not shown; [ ] = remark or other dose. An excerpt weighted towards active compounds, which were near 2.5% of everything screened. Unless noted, the call rests on the fitted dose curve; in most records, active means well fitted curve in the direction sought with a large enough effect; inconclusive means small, poorly fitted or top-dose-only effect, or another doubt; inactive means no such curve, though single readings can be large; an effect the other way counts as inactive or inconclusive.
SMILES,TrxR1 substrate,rTrxR1 inhibitor,miR-21 act,ClpP mod,Apoferritin bind
COc1ccc(Cn2c(N)c(S(=O)(=O)c3cccs3)c3nc4ccccc4nc32)cc1,85%,55%,-13%,8.9µM*,4%
COc1ccc(-c2ccc3c(N)c(C(=O)NCc4ccc(C)cc4)sc3n2)cc1,12%,-2%,1%,11µM*,56%
Cn1cc(-c2ccc(Cl)cc2)cc(C#N)c1=O,37%[57.1 µM],-5%[57.1 µM],-5%,·,1%
CN(C)CCCC1(O)c2ccccc2CCc2ccccc21,4%[57.1 µM],14%[57.1 µM],-4%,·,-7%
C=CCOC(=O)c1cc(-c2ccc(/C=C3\C(=O)NC(=O)C(C#N)=C3C)o2)ccc1Cl,-10%,?,-25%,-11%,?
COc1cccc(OC)c1-c1nnc(-c2cn(C)c3ccccc23)o1,51%,58%,-19%,11µM*,-4%
CCN1CCN(C(=O)c2ccc3c(c2)N(Cc2ccc(Cl)cc2)C(=O)c2ccccc2S3=O)CC1 (configuration not stated),9%,24%,0%,1%,-1%
COc1cc2nc(N3CCOCC3)nc(NC3CCN(Cc4ccccc4)CC3)c2cc1OC,31%,-34%,·,4%,·
CCOc1ccc(-n2nc(CO)c(C(=O)NCCCc3ccccc3)n2)cc1,69%,40%,2%,13µM*,104%
CCCCCCCCCCCNC(=O)c1ccoc1C,-5%,20µM*,-3%,-1%,-1%
CC(=O)c1cccc(NC(=S)NC(=O)c2cccc(Cl)c2)c1,14%,?,-50%,4%,-15%
COc1ccc(-c2c3c(=O)n(C)c(=O)n(C)c3cn2C2CCCCC2)cc1,16%,6%,-23%,16µM*,?
CCC(C(=O)Nc1cccc(-c2cn3cccnc3n2)c1)c1ccccc1 (configuration not stated),91%[57.1 µM],26%[57.1 µM],-1%,4%,77%
CN(C)CCNC(=O)/C(=C/c1ccc(-c2ccc(Cl)cc2Cl)o1)NC(=O)c1ccccc1,5%,0%,?,-7%,0%
O=C(CSc1nc(=O)[nH]c2c1CCC2)NCc1ccc(Cl)cc1,2%[57.1 µM],14%[57.1 µM],1%,-7%,-7%
Cc1ccc2nc(-c3ccc(NS(C)(=O)=O)cc3)cc(-c3ccccc3)c2c1,23%,26%,8%,?,-20%
CCOc1ccc(-n2nc(CO)c(C(=O)NCc3cccc(OC)c3)n2)cc1,75%,105%,-25%,?,2%
Cc1occc1C(=O)NCc1ccccc1F,9%,10µM*,-1%,-2%,-12%
COC(=O)c1ccc(C2=NOC(C)(c3sc(-c4ccccc4)nc3C)C2)cc1 (configuration not stated),3%,24%,-13%,-7%,3%
Cc1cccc(NC(=O)C2CC(=O)n3cnnc3S2)c1 (configuration not stated),-3%,7.1µM*,-1%,-2%,-24%
O=[N+]([O-])c1cccc(CN2C(COCc3ccccc3)CCC=CS2(=O)=O)c1 (configuration not stated),-9%,-12%,·,·,-22%
COc1ccc2c3c(c(=O)oc2c1OCC(=O)O)CCCC3,31%[57.1 µM],3%[57.1 µM],-8%,20µM*,0%
Cc1cccc(OC(=O)c2cc(-c3ccc4c(c3)OCCO4)on2)c1C,7%,16%,10%,?,?
C(=N\Nc1ccc2nncn2n1)/c1ccco1,-2%[57.1 µM],-17%[57.1 µM],0%,-10%,3%
CCN1C=C(C(=O)OC)C(c2cccc(C)c2)C(C(=O)OC)=C1,546%,-27%,-5%,6.3µM*,366%
SMILES,TrxR1 substrate,rTrxR1 inhibitor,miR-21 act,ClpP mod,Apoferritin bind
Cc1ccc(OCC(=O)Nc2cc(Cl)ccc2-n2cncn2)c(C)c1,·,·,·,-1%,·
Cc1cccc(CS(=O)(=O)c2ncc(Cl)c(C(=O)NCc3ccccc3)n2)c1,-2%,6.3µM*,?,1%,?
CN(C)c1ccc(C=c2c3ccccc3n3c2c2ccccc2[n+]3C)cc1,-19%,32µM*,·,-12%,·
CCOC(=O)c1ccc2nc(C(F)(F)F)[nH]c(=O)c2c1,60%[57.1 µM],3%[57.1 µM],-2%,4µM*,-12%
C(#Cc1ccccc1)Cn1nnc2ccccc21,9%,3%,-67%,28µM*,5%
COc1ccc(C(=O)NCCS(=O)(=O)NCc2ccc(C)cc2)cc1,5%[57.1 µM],9%[57.1 µM],·,·,·
Cc1cc(Sc2nnc(/N=C/N(C)C)s2)c2ccccc2n1,-3%,2.5µM*,?,-3%,1%
COc1cc(S(=O)(=O)NCCc2c(C)[nH]c3ccc(C)cc23)ccc1Br,-9%[57.1 µM],3%[57.1 µM],-2%,-9%,6%
COC(=O)Cc1ccc2sc(-c3ccccc3)nc2c1,-1%,2%,-41%,28µM*,5%
Cc1ccc2nc(-c3ccc(F)cc3)c(NC(C)(C)CC(C)(C)C)n2c1,80%,62%,-2%,?,-4%
O=C(NCc1cccnc1)/C(=C/c1ccc(-c2cccc(C(F)(F)F)c2)o1)NC(=O)c1ccccc1,-8%,3%,13%,-16%,0%
Cc1cccn2c(=O)c3cc(C(=O)NCCN4CCOCC4)c(=N)n(CCc4ccccc4)c3nc12,93%[57.1 µM],25%[57.1 µM],2%,3.2µM*,19%
COCCCNC(=O)c1nn(-c2ccc(C)cc2)nc1CO,87%,51%,-1%,14µM*,-1%
CC(C)(CO)NC(=O)C12CC3CC(CC(Br)(C3)C1)C2,8%[57.1 µM],-1%[57.1 µM],-1%,20µM*,0%
COc1ccc(CNC(=O)c2sc3nc[nH]c(=O)c3c2C)cc1,0%[57.1 µM],20%[57.1 µM],-16%,40µM*,-5%
CCCOc1ccc(C(=O)Nc2ccc(Cl)c(-c3nc4ncccc4o3)c2)cc1,-4%,-1%,7%,-13%,?
C=CCn1c(-c2ccc(OC)cc2)nc2ccccc21,6%,-12%,-34%,?,?
